{
  "source": "PubChem BioAssay (Tox21)",
  "test": "G protein-coupled receptor (GPCR) small molecule agonists, calcium flux assay: HEK293 wild type cell line counter screen (AID 1920065); further: on the % scale 0 is the no-effect control and ±100 the full control effect",
  "in_short": "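Cells were plated and cultured 18 h at 37 C/5% CO2, then loaded with calcium dye for 1 h at 37 C. Compounds in DMSO were pin-transferred in agonist mode, and fluorescence (Ex/Em 480/540) was read kinetically for 3 min at 1 s intervals.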",
  "note": "Values without a mark were called inactive. Activity calls are given as the source filed them. The call rests on the fitted dose curve.",
  "data": [
    {"molecule": "CN1CCOC(c2ccccc2)c2ccccc2C1", "note": "(stereo not drawn)", "values": [
      {"measurement": "outcome", "result": "inactive"}
    ]},
    {"molecule": "O=CCCc1ccccc1", "values": [
      {"measurement": "outcome", "result": "inactive"}
    ]},
    {"molecule": "CC(COC(C)(C)C)OCCCO", "note": "(stereo not drawn)", "values": [
      {"measurement": "outcome", "result": "inactive"}
    ]},
    {"molecule": "CC(C(=O)O)c1ccc(/C=C2\\CCCCC2=O)cc1", "note": "(stereo not drawn)", "values": [
      {"measurement": "outcome", "result": "inactive"}
    ]},
    {"molecule": "CC(=O)Oc1cc2c(s1)CCN(C(C(=O)C1CC1)c1ccccc1F)C2", "note": "(stereo not drawn)", "values": [
      {"measurement": "outcome", "result": "inactive"}
    ]},
    {"molecule": "CC(C)NCC(O)COc1ccc(COCCOC(C)C)cc1", "note": "(stereo not drawn)", "values": [
      {"measurement": "outcome", "result": "inactive"}
    ]},
    {"molecule": "[Cu+]", "values": [
      {"measurement": "outcome", "result": "inactive"}
    ]},
    {"molecule": "C[C@H](CN1CCCC1)C(=O)c1ccc(C(F)(F)F)cc1", "values": [
      {"measurement": "outcome", "result": "inactive"}
    ]},
    {"molecule": "CC(C)(C)c1n[nH]c(=S)n(N)c1=O", "values": [
      {"measurement": "outcome", "result": "inactive"}
    ]},
    {"molecule": "NCC(=O)CCC(=O)O", "values": [
      {"measurement": "outcome", "result": "inactive"}
    ]},
    {"molecule": "C=CC1CO1", "note": "(stereo not drawn)", "values": [
      {"measurement": "outcome", "result": "inactive"}
    ]},
    {"molecule": "Cc1oc(=O)oc1COC(=O)[C@@H]1N2C(=O)[C@@H](NC(=O)[C@H](N)c3ccccc3)[C@H]2SC1(C)C", "values": [
      {"measurement": "outcome", "result": "inactive"}
    ]},
    {"molecule": "FC1(F)C(F)(F)C(F)(F)C2(F)C(F)(C1(F)F)C(F)(F)C(F)(F)C1(F)C(F)(F)C(F)(F)C(F)(F)C(F)(F)C12F", "note": "(stereo not drawn)", "values": [
      {"measurement": "outcome", "result": "inactive"}
    ]},
    {"molecule": "N#CCc1ccccc1[N+](=O)[O-]", "values": [
      {"measurement": "outcome", "result": "inactive"}
    ]},
    {"molecule": "CCCCC/C=C/CC1CC(=O)OC1=O", "note": "(stereo not drawn)", "values": [
      {"measurement": "outcome", "result": "inactive"}
    ]},
    {"molecule": "C=CCOc1nc(OCC=C)nc(OCC=C)n1", "values": [
      {"measurement": "outcome", "result": "inactive"}
    ]},
    {"molecule": "COc1ccc(-c2coc3cc(O)ccc3c2=O)cc1", "values": [
      {"measurement": "outcome", "result": "inactive"}
    ]},
    {"molecule": "OC1OCCOC1O", "note": "(stereo not drawn)", "values": [
      {"measurement": "outcome", "result": "inactive"}
    ]},
    {"molecule": "CO[Si](CCC1CCC2OC2C1)(OC)OC", "note": "(stereo not drawn)", "values": [
      {"measurement": "outcome", "result": "inactive"}
    ]},
    {"molecule": "C[Si]1(C)N[Si](C)(C)N[Si](C)(C)N1", "values": [
      {"measurement": "outcome", "result": "inactive"}
    ]},
    {"molecule": "CO[C@@H]1COCC[C@@H]1N[C@@H]1CC[C@@](C(=O)N2CCc3ncc(C(F)(F)F)cc3C2)(C(C)C)C1", "values": [
      {"measurement": "outcome", "result": "inactive"}
    ]},
    {"molecule": "CCCCOCCOC(=O)c1cccnc1", "values": [
      {"measurement": "outcome", "result": "inactive"}
    ]},
    {"molecule": "CCCCCCOC(=O)C(C)C", "values": [
      {"measurement": "outcome", "result": "inactive"}
    ]},
    {"molecule": "O=C(O)c1ccccc1C(=O)Nc1ccc(S(=O)(=O)Nc2nccs2)cc1", "values": [
      {"measurement": "outcome", "result": "inactive"}
    ]},
    {"molecule": "Cc1nc(C)nc(N2C[C@@H](C)N(c3ccnc([C@@H](C)O)n3)[C@@H](C)C2)n1", "values": [
      {"measurement": "outcome", "result": "inactive"}
    ]},
    {"molecule": "CC(=O)Nc1cc(S(=O)(=O)O)cc2cc(S(=O)(=O)O)c(N=Nc3ccccc3)c(O)c12", "values": [
      {"measurement": "outcome", "result": "inactive"}
    ]},
    {"molecule": "Cc1cc(CC(=O)O)c(C)n1-c1ccc(Cl)cc1", "values": [
      {"measurement": "outcome", "result": "inactive"}
    ]},
    {"molecule": "O=C(CCCl)NCCc1ccccc1", "values": [
      {"measurement": "outcome", "result": "inactive"}
    ]},
    {"molecule": "Nc1cc(S(=O)(=O)O)ccc1O", "values": [
      {"measurement": "outcome", "result": "inactive"}
    ]},
    {"molecule": "O=C(O)C[C@H](O)C[C@H](O)/C=C/c1c(C2CC2)nc2ccccc2c1-c1ccc(F)cc1", "values": [
      {"measurement": "activation", "result": "-0.173% [at 11.8 µM]"}
    ]},
    {"molecule": "c1ccc(CCNc2nc(-c3ccccc3)cs2)cc1", "values": [
      {"measurement": "outcome", "result": "inactive"}
    ]},
    {"molecule": "COC(=O)N/N=C/c1c[n+]([O-])c2ccccc2[n+]1[O-]", "values": [
      {"measurement": "outcome", "result": "inactive"}
    ]},
    {"molecule": "Cc1cccc(N(C)C(=S)Oc2ccc3c(c2)CCC3)c1", "values": [
      {"measurement": "outcome", "result": "inactive"}
    ]},
    {"molecule": "N#Cc1c(F)cccc1F", "values": [
      {"measurement": "outcome", "result": "inactive"}
    ]},
    {"molecule": "Cc1[nH]cnc1CN1CCc2c(c3ccccc3n2C)C1=O", "values": [
      {"measurement": "outcome", "result": "inactive"}
    ]},
    {"molecule": "O=c1[nH]cccc1O", "values": [
      {"measurement": "outcome", "result": "inactive"}
    ]},
    {"molecule": "CCn1nc(Cc2ccccc2)cc1C1CCN(C[C@H]2C[C@H](N(C)[C@@H](C(=O)O)C(C)C)C[C@@H]2c2cccc(F)c2)CC1", "values": [
      {"measurement": "outcome", "result": "inactive"}
    ]},
    {"molecule": "CC(C)c1ccc(C(=O)N=C(N)N)cc1S(C)(=O)=O", "values": [
      {"measurement": "outcome", "result": "inactive"}
    ]}
  ]
}
